# From PubChem BioAssay (NCI)
# About 83,000 compounds went through this panel and 20% of them were active in at least one assay; those are over-represented in the sample as a whole.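 Note: values are percent growth. 100 is the growth of untreated cells, values between 100 and 0 indicate rising inhibition; between -100 and 0 indicates cell death.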 A number with no mark means an inactive call. Active and inactive are the calls of the source. Rule for the calls: active = growth percent below 10; inactive = the rest.
# System: 786-0 renal
# Experiment: NCI-60 one-dose screen, 48 h (100 = growth as untreated, 0 = no growth, -100 = all killed)
# Conditions: 10 µM unless noted
row,SMILES,growth
1,CCOC(=O)c1cc(C(=O)c2ccc(O)c(O)c2)n2ccc(-c3ccn4c(C(=O)c5ccc(O)c(O)c5)cc(C(=O)OCC)c4c3)cc12,87%
2,CC1C(/C=N/Nc2ccccc2)C(C#N)(C#N)C1(C#N)C#N (stereo unspecified),92.9%
3,O=C(/C=C/c1ccc(C(F)(F)F)cc1)Nc1ccc(C=C2c3ccccc3C(=O)c3ccccc32)cc1,62.1%
4,CC/C=C\C[C@H](O)C/C=C1/C(=O)C=C[C@@]1(C)C/C=C\CCCC(=O)OC,100%
5,COc1cc(-c2nn(-c3ccc(C(=O)O)cc3)cc2C(=O)O)ccc1O,78.3%
6,COc1ccc(O)c(N=Nc2nccs2)c1,70.6%
7,NCCNc1nc(Nc2ccc(-c3nc4ccccc4[nH]3)cc2)c2cn[nH]c2n1,93%
8,COc1cc(-c2nn(-c3ccc(Br)cc3)cc2C(=O)O)ccc1O,97.6%
9,OCCN1CCN(c2nc(Nc3ccc(-c4nc5ccccc5[nH]4)cc3)c3cn[nH]c3n2)CC1,-88.5% (active)
10,O=c1oc2c(C(F)(F)F)cccc2cc1-c1csc(Nc2ccc(OCCF)cc2)n1,9.77% (active)
11,N#Cc1nnn(-c2ccc(S(N)(=O)=O)cc2)c1NC(=O)CCl,98%
12,C=C1C(=O)O[C@H]2[C@H]1CC/C(C=Nc1ccc(C(F)(F)F)cc1N)=C\CC[C@@]1(C)O[C@@H]21,25%
13,CSc1ccc(-c2ccccc(=O)c2O)cc1,8.4% (active)
14,Clc1ccc2c(NCCNc3nc(N4CCCCC4)nc4ccccc34)ccnc2c1,-36.9% (active)
15,Cn1ccnc1C(=O)/C=C/c1ccc(CC(=O)Nc2ccccc2)cc1,18.6%
16,CC(C)CSc1nc(N)nc2c1ncn2C1OC(CO)C(O)C1O (stereo unspecified),121%
17,Cc1cc(N[C@@H]2CCC[C@H](Nc3ccnc4cc(Cl)ccc34)C2)nc(N2CCCCCC2)n1,-96.1% (active)
18,CC(C)(CCCN=C(N)Nc1ccc(Cl)cc1)c1ccc(F)cc1,73.4%
19,COc1ccc(-c2nc(SCC(=O)Nc3ccc(C(=O)/C=C/c4ccc(Cl)cc4)cc3)[nH]c(=O)c2C#N)cc1,105%

row,SMILES,growth
1,FC(F)(F)Oc1ccc2nc3nc4ccc[nH]c4cc3c2c1,46.4%
2,CCOC(=O)C(C)(C#N)C1C=CCCC1 (stereo unspecified),87%
3,O=C1/C(=C/c2ccc(OCCCOc3ccc(Cl)cc3)cc2)N=C2SCCCN12,82.1%
4,COc1cc(-c2nn(-c3ccc(C)cc3)cc2C(=O)O)ccc1O,101%
5,CC(=O)c1cc2c(N)c(C(=O)Nc3cccc(F)c3C)sc2nc1C,92.1%
6,COc1ccc(C2C(C#N)=C(N)Oc3n[nH]c(-c4cccs4)c32)cc1I (stereo unspecified),99.1%
7,CC(=O)c1cc(C(=O)c2ccc3c(c2)Sc2ccccc2N3)n2ccccc12,22.5%
8,CCOC(=O)c1c(C(=O)OCC)c2cc(-c3ccn4c(C(=O)c5ccccc5)c(C(=O)OCC)c(C(=O)OCC)c4c3)ccn2c1C(=O)c1ccccc1,98.4%
9,Cc1cc(N2CCCC2)nc(NC2CCCC(Nc3ccnc4cc(Cl)ccc34)C2)n1 (stereo unspecified),-91.1% (active)
10,COc1ccc2c(c1)CC/C(=C\c1cncc(Br)c1)C2=O,92.7%
11,CCc1nc(N)nc(N)c1C#CC(C)c1ccc(-c2ccncc2)cc1Cl (stereo unspecified),18.3%
12,CC(=O)O[C@H]1C(=O)[C@@]2(C)[C@H]([C@H](OC(=O)c3ccccc3)[C@]3(O)C[C@H](OC(=O)[C@H](OC(=O)CCC(=O)OC4CCC(S/N=C(N)/N=C(\N)N(C)C)CC4)[C@@H](NC(=O)c4ccccc4)c4ccccc4)C(C)=C1C3(C)C)[C@]1(OC(C)=O)CO[C@@H]1C[C@@H]2O (stereo partly specified),33.3%
13,CCNC(=O)Oc1ccc(/C(=C(\C)c2ccc(Cl)cc2)c2ccc(OCCN3CCCCC3)cc2)cc1,41.9%
14,CCOc1ccc(C(C)=O)cc1NC(=O)c1cccc(-c2nnn(CC)n2)c1,35.5%
15,CC/C=C\C[C@H]1C/C=C2/C(=O)C=C[C@H]2C/C=C\CCCC(=O)O1,24.7%
16,COc1cccc2c1C(=O)c1c(O)c3c(c(O)c1C2=O)C[C@](O)(C(=O)CO)C[C@H]3O[C@@H]1C[C@@H](NC(=O)CCCCCN(C)C2(c3ccc(F)cc3)CC3CCC2C3)[C@H](O)[C@@H](C)O1 (stereo partly specified),-92.7% (active)
17,O=C(CN1CCCCC1)Nc1ccc2oc(=O)ccc2c1,107%
18,COc1cc(C)c(C2C(C#N)=C(N)Oc3n[nH]c(-c4cccs4)c32)cc1C(C)C (stereo unspecified),103%
19,CCNC(=O)Oc1ccc(/C(=C(\C)c2ccc(Cl)cc2)c2ccc(OCCN(CC)CC)cc2)cc1,24.7%

# System: COLO 205 colon
# Experiment: as above
# Conditions: 10 µM unless noted
row,SMILES,growth
1,CCOC(=O)c1cc(C(=O)c2ccc(O)c(O)c2)n2ccc(-c3ccn4c(C(=O)c5ccc(O)c(O)c5)cc(C(=O)OCC)c4c3)cc12,102%
2,CC1C(/C=N/Nc2ccccc2)C(C#N)(C#N)C1(C#N)C#N (stereo unspecified),105%
3,O=C(/C=C/c1ccc(C(F)(F)F)cc1)Nc1ccc(C=C2c3ccccc3C(=O)c3ccccc32)cc1,66.5%
4,CC/C=C\C[C@H](O)C/C=C1/C(=O)C=C[C@@]1(C)C/C=C\CCCC(=O)OC,113%
5,COc1cc(-c2nn(-c3ccc(C(=O)O)cc3)cc2C(=O)O)ccc1O,113%
6,COc1ccc(O)c(N=Nc2nccs2)c1,94.8%
7,NCCNc1nc(Nc2ccc(-c3nc4ccccc4[nH]3)cc2)c2cn[nH]c2n1,20.8%
8,COc1cc(-c2nn(-c3ccc(Br)cc3)cc2C(=O)O)ccc1O,109%
9,OCCN1CCN(c2nc(Nc3ccc(-c4nc5ccccc5[nH]4)cc3)c3cn[nH]c3n2)CC1,-81.4% (active)
10,O=c1oc2c(C(F)(F)F)cccc2cc1-c1csc(Nc2ccc(OCCF)cc2)n1,-71.8% (active)
11,N#Cc1nnn(-c2ccc(S(N)(=O)=O)cc2)c1NC(=O)CCl,110%
12,C=C1C(=O)O[C@H]2[C@H]1CC/C(C=Nc1ccc(C(F)(F)F)cc1N)=C\CC[C@@]1(C)O[C@@H]21,-74.3% (active)
13,CSc1ccc(-c2ccccc(=O)c2O)cc1,22.6%
14,Clc1ccc2c(NCCNc3nc(N4CCCCC4)nc4ccccc34)ccnc2c1,-84.6% (active)
15,Cn1ccnc1C(=O)/C=C/c1ccc(CC(=O)Nc2ccccc2)cc1,4.76% (active)
16,CC(C)CSc1nc(N)nc2c1ncn2C1OC(CO)C(O)C1O (stereo unspecified),101%
17,Cc1cc(N[C@@H]2CCC[C@H](Nc3ccnc4cc(Cl)ccc34)C2)nc(N2CCCCCC2)n1,-79.3% (active)
18,CC(C)(CCCN=C(N)Nc1ccc(Cl)cc1)c1ccc(F)cc1,-54% (active)
19,COc1ccc(-c2nc(SCC(=O)Nc3ccc(C(=O)/C=C/c4ccc(Cl)cc4)cc3)[nH]c(=O)c2C#N)cc1,86.8%

row,SMILES,growth
1,FC(F)(F)Oc1ccc2nc3nc4ccc[nH]c4cc3c2c1,95.4%
2,CCOC(=O)C(C)(C#N)C1C=CCCC1 (stereo unspecified),106%
3,O=C1/C(=C/c2ccc(OCCCOc3ccc(Cl)cc3)cc2)N=C2SCCCN12,78.2%
4,COc1cc(-c2nn(-c3ccc(C)cc3)cc2C(=O)O)ccc1O,112%
5,CC(=O)c1cc2c(N)c(C(=O)Nc3cccc(F)c3C)sc2nc1C,74.3%
6,COc1ccc(C2C(C#N)=C(N)Oc3n[nH]c(-c4cccs4)c32)cc1I (stereo unspecified),117%
7,CC(=O)c1cc(C(=O)c2ccc3c(c2)Sc2ccccc2N3)n2ccccc12,-55.4% (active)
8,CCOC(=O)c1c(C(=O)OCC)c2cc(-c3ccn4c(C(=O)c5ccccc5)c(C(=O)OCC)c(C(=O)OCC)c4c3)ccn2c1C(=O)c1ccccc1,109%
9,Cc1cc(N2CCCC2)nc(NC2CCCC(Nc3ccnc4cc(Cl)ccc34)C2)n1 (stereo unspecified),-90.7% (active)
10,COc1ccc2c(c1)CC/C(=C\c1cncc(Br)c1)C2=O,106%
11,CCc1nc(N)nc(N)c1C#CC(C)c1ccc(-c2ccncc2)cc1Cl (stereo unspecified),12.3%
12,CC(=O)O[C@H]1C(=O)[C@@]2(C)[C@H]([C@H](OC(=O)c3ccccc3)[C@]3(O)C[C@H](OC(=O)[C@H](OC(=O)CCC(=O)OC4CCC(S/N=C(N)/N=C(\N)N(C)C)CC4)[C@@H](NC(=O)c4ccccc4)c4ccccc4)C(C)=C1C3(C)C)[C@]1(OC(C)=O)CO[C@@H]1C[C@@H]2O (stereo partly specified),-8.92% (active)
13,CCNC(=O)Oc1ccc(/C(=C(\C)c2ccc(Cl)cc2)c2ccc(OCCN3CCCCC3)cc2)cc1,-60.9% (active)
14,CCOc1ccc(C(C)=O)cc1NC(=O)c1cccc(-c2nnn(CC)n2)c1,-3.73% (active)
15,CC/C=C\C[C@H]1C/C=C2/C(=O)C=C[C@H]2C/C=C\CCCC(=O)O1,6.26% (active)
16,COc1cccc2c1C(=O)c1c(O)c3c(c(O)c1C2=O)C[C@](O)(C(=O)CO)C[C@H]3O[C@@H]1C[C@@H](NC(=O)CCCCCN(C)C2(c3ccc(F)cc3)CC3CCC2C3)[C@H](O)[C@@H](C)O1 (stereo partly specified),-63.7% (active)
17,O=C(CN1CCCCC1)Nc1ccc2oc(=O)ccc2c1,119%
18,COc1cc(C)c(C2C(C#N)=C(N)Oc3n[nH]c(-c4cccs4)c32)cc1C(C)C (stereo unspecified),118%
19,CCNC(=O)Oc1ccc(/C(=C(\C)c2ccc(Cl)cc2)c2ccc(OCCN(CC)CC)cc2)cc1,-57.8% (active)
